Results published in PubChem BioAssay (NCI).
Compounds without any hit were thinned out: in the full panel of roughly 83,000, 20% have a hit.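 Each cell line was grown in a 96-well plate and treated with one concentration of compound for 48 hours. Values below 10 were considered active.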 A number with no mark means an inactive call. Calls of active or inactive are those of the source.

What follows are compounds tested on NCI-H522 lung (assay: NCI-60 one-dose screen, 48 h (100 = growth as untreated, 0 = no growth, -100 = all killed)). Conditions: 10 µM unless noted.

Row | Compound | growth
1 | CCOC(=O)c1ccccc1NC(c1ccccc1)c1ccc2cccnc2c1O (stereo not drawn) | -1.69% (active)
2 | O=S(=O)(NCCCNc1nccc(-c2c(-c3ccc(O)cc3)nc3sccn23)n1)c1ccc(F)cc1 | -1.49% (active)
3 | C=CCc1cc(Cl)cc2c(OC(C)=O)c(C(C)=O)c(-c3ccccc3)nc12 | 96.4%
4 | NC(=O)c1cccc(N2Cc3ccccc3OC3=C2C(=O)c2c(O)ccc(O)c2C3=O)c1 | -73.4% (active)
5 | Cc1cccc(NC(=O)c2sc3nc4c(cc3c2N)CCC4)c1C | -16.5% (active)
6 | COc1ccc(/C=C2\CCCC3=C2NC(C)=NC3c2ccc(OC)c(OC)c2)cc1OC (stereo not drawn) | -7.42% (active)
7 | COc1cc(NS(C)(=O)=O)ccc1Nc1c2ccc([N+](=O)[O-])cc2nc2c(C)cccc12 | -25.8% (active)
8 | CC/C=C\C[C@H](O)C/C=C1/C(=O)C(Cl)=C[C@@H]1C/C=C\CCCC(=O)O | -68.1% (active)
9 | CCC(=O)Oc1cc(/C=C/C(=O)O[C@H]2C[C@H]3CN4CCc5c([nH]c6cc(OC)ccc56)[C@@H]4C[C@@H]3[C@@H](C(=O)OC)[C@@H]2OC)ccc1OC | 84%
10 | Nc1ccccc1C#C/C=C\C#Cc1cccc(O)c1 | 52.9%
11 | O=C(CSc1nc(-c2ccc(Cl)cc2)cn1-c1ccc(Cl)cc1)c1ccc(Br)cc1 | 58.8%
12 | COC(=O)CCCCCN=Cc1c(O)c(O)c(C(C)C)c2cc(C)c(-c3c(C)cc4c(C(C)C)c(O)c(O)c(C=NCCCCCC(=O)OC)c4c3O)c(O)c12 | -21.8% (active)
13 | C=CCOc1cccc(/C=C/C(=O)c2sc(Nc3cccnc3)nc2C)c1 | 65.9%
14 | CC(=O)Nc1nc(C(=O)N2N=C(C)/C(=C/c3cccs3)C2=O)cs1 | 86.6%
15 | COc1cc(C2C=C(C)N=C3SC(C)=NN32)cc(OC)c1OC (stereo not drawn) | 89.8%
16 | COc1cc(C2C=C(C)N=C3SC=CN32)cc(OC)c1OC (stereo not drawn) | 97.2%
17 | CC/C=C\C/C=C\C[C@H]1C/C=C2/C(=O)C=C[C@H]2C/C=C\CCC(=O)O1 | -56% (active)
18 | COc1ccc(C2=NN(c3ccc(S(N)(=O)=O)cc3)C(c3cn(-c4ccccc4)nc3-c3ccc(Cl)cc3)C2)cc1 (stereo not drawn) | 71.1%
19 | O=C(CCCn1c2c(sc3ccccc32)c(=O)n2nnc(-c3ccccc3)c12)NCCc1cnc[nH]1 | -95.8% (active)

Row | Compound | growth
20 | CCOC(=O)C1=C(CSC(=S)N(C2CCCCC2)C2CCCCC2)N(C)C(=O)NC1c1ccccc1 (stereo not drawn) | 58.1%
21 | COc1cccc(-c2nc3sccn3c2-c2ccnc(NCCNS(=O)(=O)c3ccccc3)n2)c1 | 49.5%
22 | COC(=O)c1ccc2nc(-c3cc4ccccc4n3C)n(CCCCOc3cc4c(cc3OC)C(=O)N3CCC[C@H]3C=N4)c2c1 | -28.1% (active)
23 | CCn1cc(C(=O)O)c(=O)c2cc(F)c(N3CCN(S(=O)(=O)c4ccc(Cl)cc4Cl)CC3)cc21 | -75.8% (active)
24 | CN(C)c1nc(N)c(N=O)c(N)n1 | 106%
25 | COc1cc(C(=O)/C=C/c2cc(C(=O)c3cc(OC)c(OC)c(OC)c3)ccc2OC)ccc1N | -58.9% (active)
26 | COc1ccc(C2CC(c3cccs3)=NN2c2ccc(S(=O)(=O)NC(=O)Nc3ccc(C)cc3)cc2)cc1 (stereo not drawn) | 91.5%
27 | COc1cccc(/C=C2\SC(N3CCN(c4ccccn4)CC3)=NC2=O)c1 | 71.6%
28 | Nc1nc(N)c2nc(CNc3ccc(C(=O)CC(CCC(=O)O)C(=O)O)cc3)cnc2n1 (stereo not drawn) | -9.57% (active)
29 | Cc1ccc2nc(SCn3nnc4ccccc4c3=O)[nH]c2c1 | 89.5%
30 | O=C1Nc2cc(Cl)ccc2Oc2cc(Oc3ccccc3)ccc21 | 45.1%
31 | OC1CC2c3ccccc3C1c1ccccc12 (stereo not drawn) | 102%
32 | N#Cc1ncc(-c2ccc(F)c(F)c2F)c(NC2CCCCCC2)n1 | 72%
33 | CC(C)(C)c1ccc(S(=O)(=O)Oc2ccc3c4c(c(=O)oc3c2)CCCCC4)cc1 | -14.1% (active)
34 | CC(Cc1nnc(SCC(=O)Nc2ccc(I)cc2)n1N)c1ccccc1 (stereo not drawn) | 82.8%
35 | CCN(Cc1ccc(CN(CC)C(=O)C(Cl)(Cl)Cl)cc1)C(=O)C(Cl)(Cl)Cl | 74%
36 | NC(=O)NC(=O)/C=C/C(=O)OCCCl | -42.5% (active)
37 | CC(=O)OCC1OC(OCC2OC(OC(C)=O)C(OC(C)=O)C(OC(C)=O)C2OC(C)=O)C(OC(C)=O)C(OC(C)=O)C1OC(C)=O (stereo not drawn) | 104%
38 | O=C1c2ccccc2C(=O)c2c1oc1oc3c(c(=O)c21)c(=O)n(-c1ccccc1)c1ccccc31 | 19.4%
